TMEM16A act – activators or potentiators of mouse TMEM16A chloride channel | Q8BHY3 | HEK293 TMEM16A/YFP-H148Q/I152L, iodide quench fluorescence; stronger effect = lower value | B-score at 10 µM | 340,000 compounds, 0.3% hits | AID 623877;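 active means fluorescence-ratio B-score plate-corrected deviation score at least 3 library SD below zero, with starting fluorescence score within 5 deviations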;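 further: channel opened by trigger with iodide after compound preincubation; score built on the fluorescence ratio of max minus min over baseline; more negative score means more quench and so TMEM16A activation or potentiation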
m5-HT2A agonist – activates the mouse 5-HT2A serotonin receptor; activation, % at 7.6 µM; P35363; CHO-K1 mHTR2A beta-arrestin complementation, luminescence; percent of 30 µM serotonin response; 360,000 compounds, 0.66% hits;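 active means activation above a run cutoff, the mean activation of all tested compounds plus 3 SD, cut at about 14% in these data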;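 further: 0% = plate median of compound wells and 100% = 30 µM serotonin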
TLR9-MyD88 inh – inhibitors of human TLR9-MyD88 binding | Q9NR96+Q99836 | CHO BLA complementation TLR9-MyD88, CCF4 FRET ratio | inhibition, % at 4.98 µM | 340,000 compounds, 0.21% hits | AID 504734;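 active means inhibition above the mean over all tested compounds plus 3 SD, cut at about 21% in these data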;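 further: 0% = DMSO only wells and 100% = clavulanate BLA inhibitor control wells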
TLR4-MyD88 BLA – TLR4-MyD88 interaction inhibition in cells; O00206+Q99836; HeLa CL3-4 TLR4/MyD88 BLA complementation, FRET ratio; inhibition, % at 8.4 µM; 200,000 compounds, 0.18% hits; AID 861; in the data active means inhibition above about 25%;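 further: 0% = vehicle and 100% = reference inhibitor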
ANO1 block – blocks the mouse calcium-activated chloride channel TMEM16A; normalized B-score (activity score, 25-100; higher = stronger inhibition) at 10 µM; Q8BHY3; 310,000 compounds, 1.2% hits; HEK293 TMEM16A/YFP iodide influx fluorescence, ionomycin;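 active means ratio plate-corrected score three or more library SD toward inhibition, starting fluorescence score within five deviations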;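 further: score derived from kinetic fluorescence span divided by baseline fluorescence per well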
NOD2 RIPK2 PPI – blocks binding of human NOD2 to RIPK2. O43353. CHO BLA complementation NOD2-RIPK2, CCF4 ratio. inhibition, % at 4.98 µM. 360,000 compounds, 0.38% hits; in the data active means inhibition above about 21%;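 further: 0% = vehicle only and 100% = reference blocker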
TMEM16A reconf – re-confirmation of mouse TMEM16A chloride channel inhibitors; shares compounds with ANO1 block; HEK293 TMEM16A/YFP-H148Q, iodide quench fluorescence; ionomycin added to raise cell calcium; inhibition, % at 10 µM; 2,300 compounds, 39% hits; AID 652189;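 active means mean duplicate percent inhibition, scaled so buffer wells are 0 and the reference blocker 100, over three buffer SD above buffer mean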
TMEM16A Ca cntr – counter-screen for TMEM16A inhibitors: effect on calcium mobilization. shares compounds with ANO1 block. TMEM16A/YFP HEK293, Fluo4 calcium mobilization. calcium response (% of ionomycin), % at 10 µM. 2,300 compounds, 2% hits. AID 652231;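 active means duplicate-averaged calcium signal over 20% of the ionomycin maximum, relative to buffer baseline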;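 further: each well's signal is peak minus trough fluorescence divided by its pre-addition baseline; 0% = buffer wells and 100% = ionomycin wells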
YFP-HEK293 quench – counter-screen for TMEM16A inhibitors: effect in parental YFP-HEK293 cells; YFP ratio F(max-min)/F0 at 10 µM; iodide YFP quench, ionomycin; shares compounds with ANO1 block; 2,300 tested, under 10 active; AID 652233;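 active means yellow fluorescent protein signal ratio exceeding the buffer control mean by over 5 SD of those controls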;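 further: ratio is mean of duplicate wells from kinetic YFP trace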
ClC-1 inh – selectivity of TMEM16A inhibitors: inhibition of rat ClC-1 chloride channel; AID 652236; ratio percent, % at 10 µM; 2,300 tested, under 10 active; shares compounds with ANO1 block; CHO ClC-1-YFP, iodide influx fluorescence quench; iodide control reads 0, buffer control 100;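 active means duplicate-mean ratio percent above the mean of iodide-only control wells, which defines zero, plus 5 of their SD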;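 further: higher percent means stronger block of ClC-1 iodide influx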
Target sequence (P35524 whole entry, looked up): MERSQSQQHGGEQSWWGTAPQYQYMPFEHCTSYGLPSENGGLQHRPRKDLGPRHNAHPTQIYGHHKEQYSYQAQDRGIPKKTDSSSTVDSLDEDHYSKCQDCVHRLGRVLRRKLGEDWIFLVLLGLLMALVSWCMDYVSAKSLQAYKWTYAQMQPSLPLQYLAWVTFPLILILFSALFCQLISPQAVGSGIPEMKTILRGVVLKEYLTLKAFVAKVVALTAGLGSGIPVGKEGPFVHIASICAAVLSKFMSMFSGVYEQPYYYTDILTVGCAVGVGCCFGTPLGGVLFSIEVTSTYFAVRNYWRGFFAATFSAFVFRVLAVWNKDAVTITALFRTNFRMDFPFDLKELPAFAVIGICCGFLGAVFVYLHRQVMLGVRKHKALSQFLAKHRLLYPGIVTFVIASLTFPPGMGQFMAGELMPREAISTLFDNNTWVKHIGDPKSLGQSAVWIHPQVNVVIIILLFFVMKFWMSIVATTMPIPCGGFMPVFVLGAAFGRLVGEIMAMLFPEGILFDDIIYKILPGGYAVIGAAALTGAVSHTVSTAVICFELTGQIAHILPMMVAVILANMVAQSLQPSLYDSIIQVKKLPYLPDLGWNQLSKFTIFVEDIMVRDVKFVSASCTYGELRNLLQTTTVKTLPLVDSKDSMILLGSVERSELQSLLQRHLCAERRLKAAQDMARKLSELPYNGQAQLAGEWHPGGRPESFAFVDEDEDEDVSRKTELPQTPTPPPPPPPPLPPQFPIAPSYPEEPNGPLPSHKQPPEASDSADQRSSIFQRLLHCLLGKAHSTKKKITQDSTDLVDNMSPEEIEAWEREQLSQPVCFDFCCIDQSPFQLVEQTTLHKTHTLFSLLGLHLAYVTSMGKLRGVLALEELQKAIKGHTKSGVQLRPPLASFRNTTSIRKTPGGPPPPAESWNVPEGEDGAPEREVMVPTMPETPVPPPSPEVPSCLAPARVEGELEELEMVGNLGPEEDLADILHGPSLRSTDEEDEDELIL
The depositor's hits bear a star; i = inactive; . = no result shown. An excerpt weighted towards active compounds, which were near 2.4% of everything screened.

SMILES | TMEM16A act | m5-HT2A agonist | TLR9-MyD88 inh | TLR4-MyD88 BLA | ANO1 block | NOD2 RIPK2 PPI | TMEM16A reconf | TMEM16A Ca cntr | YFP-HEK293 quench | ClC-1 inh
COc1ccc(OC)c(NCc2nnc(-c3ccccc3)o2)c1 | i | -1 | 11 | . | i | -8 | . | . | . | .
CC(=O)OCC1OC(n2cc(F)c(=O)[nH]c2=O)C(OC(C)=O)C1OC(C)=O (configuration not stated) | i | 6 | -5 | . | i | -3 | . | . | . | .
COc1ccc(N2C(=O)C(CC(=O)Nc3ccc(Cl)cc3)N(NC(=O)c3cccc(F)c3)C2=S)cc1 (configuration not stated) | i | -1 | -4 | . | i | 8 | . | . | . | .
CCC(Sc1nc(C)cc(=O)[nH]1)C(=O)Nc1nc(-c2ccccc2)cs1 (configuration not stated) | i | 3 | -4 | 11 | 25* | -6 | 43%* | i | -1.1 | -10
O=C(CSc1ccccn1)Nc1ccc(NC(=O)CSc2ccccn2)cc1 | i | 8 | 3 | -3 | i | 1 | . | . | . | .
Cc1cc(-c2ccc(Cl)cc2Cl)c(C#N)c(=O)[nH]1 | i | -3 | 2 | . | i | -1 | . | . | . | .
O=C(NCc1cc(Cl)cc(Cl)c1)c1ccc2sc([C@H]3C[C@H](O)[C@@H](CO)O3)nc2c1 | . | 13 | . | . | . | -8 | . | . | . | .
COc1ccc(OCCCC(=O)OC(C)C(=O)Nc2cccc(C(C)=O)c2)cc1 (configuration not stated) | i | 9 | -3 | . | i | -1 | . | . | . | .
CCOC(=O)C1=C(C)NC2=C(C(=O)C(C(=O)OC)C(C)C2)C1c1ccc(OC)c(O)c1 (configuration not stated) | i | 0 | -10 | 7 | 25* | -8 | i | i | -0.85 | 0
COc1ccc2[nH]c(=O)c(CN(C(=O)C(C)C)c3ccccc3OC)cc2c1 | i | -3 | -2 | . | i | 1 | . | . | . | .
CN(CC(CC(=O)Nc1nncs1)c1ccccc1)S(=O)(=O)c1ccc(Br)cc1 (configuration not stated) | i | 0 | -17 | -2 | 100* | 1 | i | i | -0.96 | -12
O=C(NCC(=O)N(c1cccc(F)c1)C(C(=O)NC1CCCC1)c1ccncc1)c1ccco1 (configuration not stated) | i | -3 | 1 | . | i | 3 | . | . | . | .
CCN(c1ccccc1)S(=O)(=O)c1cc(NC(=O)Nc2ccccc2C#N)ccc1Cl | i | -3 | 9 | -7 | 25* | 1 | i | i | -1 | -6
COC(=O)C1=C(C(=O)OC)SC(=C2C(=S)C(C)(C)N(C(=O)CC(C)C)c3ccccc32)S1 | i | 1 | -3 | 11 | 25* | -1 | i | i | -1.1 | -12
COc1ccc(CNc2ccc(-c3ccc(OC)cc3)nn2)cc1 | i | 0 | 1 | -9 | 100* | 0 | i | i | -0.54 | -4
CCc1cc(=O)oc2c(C)c(OC(C)C(=O)NCCCN3CCOCC3)ccc12 (configuration not stated) | i | 7 | -2 | . | i | 2 | . | . | . | .
Cn1nc(C(F)(F)F)c(/C=N/OC(=O)c2ccccc2)c1Sc1ccc(Cl)cc1 | i | -2 | -1 | 2 | 25* | -7 | i | i | -1.1 | -8
CN(C)CCCNc1cc(O)c2ncccc2c1 | i | -1 | 7 | . | . | -8 | . | . | . | .
CCCCSc1nnc2c(n1)[nH]c1ccccc12 | i | 2 | -2 | -22 | 25* | -4 | i | i | -1.2 | -10
Cc1ccc(NC(=O)Cc2ccc(Cl)c(Cl)c2)cc1S(=O)(=O)N(C)C | i | -2 | -1 | -11 | 25* | 10 | 16%* | i | -0.93 | -2

Source: PubChem (several laboratories)
